In PubChem BioAssay (Tox21):
Records with an inconclusive call do not appear. The source made the active and inactive calls. Unless noted, calls come from the whole dose curve; as a rule, active = well fitted curve in the direction sought with a large enough effect in the repeat runs; inconclusive = weak or mixed curves; inactive = no such curve, though single readings can be large; an effect the other way counts as inactive or inconclusive.

Experiments:
[1] = qHTS assay to identify small molecule agonists of the peroxisome proliferator-activated receptor delta (PPARd) signaling pathway - cell viability counter screen (AID 743211); note: nearly all actives have a fitted effect of over 55% in size
Procedure, shortened: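 PPARd-bla HEK293H cells (UAS-beta-lactamase reporter) were treated with compounds for 17 h at 37 C. Viability was then read in the same wells by CellTiter-Glo luminescence after 30 min at room temperature.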

[2] = molecular target: Peroxisome proliferator-activated receptor delta (Homo sapiens) (UniProt Q03181); experiment: qHTS assay to identify small molecule agonists of the peroxisome proliferator-activated receptor delta (PPARd) signaling pathway (AID 743212; calls by dose curve)
Peroxisome proliferator-activated receptor delta (Homo sapiens), sequence (Q03181 whole entry, looked up): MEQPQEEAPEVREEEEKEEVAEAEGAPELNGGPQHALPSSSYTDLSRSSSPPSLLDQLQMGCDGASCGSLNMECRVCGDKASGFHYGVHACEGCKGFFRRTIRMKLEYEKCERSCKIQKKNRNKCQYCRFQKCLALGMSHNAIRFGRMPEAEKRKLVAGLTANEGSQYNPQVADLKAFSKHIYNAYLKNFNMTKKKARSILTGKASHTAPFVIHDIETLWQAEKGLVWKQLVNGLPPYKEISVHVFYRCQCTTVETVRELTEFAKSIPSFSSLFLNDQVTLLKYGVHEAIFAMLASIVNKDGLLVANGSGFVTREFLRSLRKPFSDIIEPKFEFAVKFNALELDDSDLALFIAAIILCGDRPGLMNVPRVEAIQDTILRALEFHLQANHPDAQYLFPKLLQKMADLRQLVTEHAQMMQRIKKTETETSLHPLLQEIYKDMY
Procedure, shortened: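 Steps: seed PPARd-bla HEK293H cells; incubate 5 h, 37 C, 5% CO2; add compounds in DMSO; incubate, 37 C; add LiveBLAzer B/G FRET substrate; hold 2 h at room temperature; measure fluorescence.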

[3] = qHTS assay to identify small molecule antagonists of the peroxisome proliferator-activated receptor delta (PPARd) signaling pathway - cell viability counter screen (AID 743213); note: nearly all actives have a fitted effect of over 50% in size
Procedure, shortened: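 Cytotoxicity counter screen: CellTiter-Glo luminescence read 30 min after addition, in the same wells as the reporter assay. There, PPARd UAS-bla HEK293H cells (3000/well) were treated 17 h at 37 C with compound and 300 nM L165041.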

[4] = molecular target: Peroxisome proliferator-activated receptor delta (Homo sapiens) (UniProt Q03181); experiment: qHTS assay to identify small molecule antagonists of the peroxisome proliferator-activated receptor delta (PPARd) signaling pathway (AID 743215; active = well fitted inhibition curve with a large enough effect in the signal ratio in the repeat runs, not every such curve was filed as active; the % refers to the signal ratio;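 note: cells stimulated with agonist L165041 at 300 nM final during compound exposure; series mostly up to about 62 µM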)
Procedure, shortened: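 Fluorescence from cleaved LiveBLAzer B/G FRET substrate (2 h, room temperature) reports PPARd-driven beta-lactamase in HEK293H UAS-bla cells. Cells had been treated 17 h at 37 C with compound plus 300 nM final L165041.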

[5] = qHTS assay to identify small molecule agonists of the farnesoid-X-receptor (FXR) signaling pathway - cell viability counter screen (AID 743218); note: nearly all actives have a fitted effect of over 45% in size
Procedure, shortened: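 Readout: CellTiter-Glo luminescence, 30 min RT, multiplexed after the FXR-bla FRET reading. HEK 293T FXR-UAS-bla cells received compound 5 h post-plating and were incubated 16 h at 37 C.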

[6] = qHTS assay to identify small molecule antagonists of the farnesoid-X-receptor (FXR) signaling pathway - cell viability counter screen (AID 743221; active = well fitted cell-killing curve with a large enough effect in the repeat runs, not every such curve was filed as active; note: nearly all actives have a fitted effect of over 50% in size)
Procedure, shortened: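 FXR-UAS-bla HEK 293T cells were treated with test compounds plus chenodeoxycholic acid (50 uM final) for 16 h at 37 C. Cell viability in the same wells was then read as CellTiter-Glo luminescence after 30 min at room temperature.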

[7] = molecular target: Vitamin D3 receptor (Homo sapiens) (UniProt P11473); experiment: qHTS assay to identify small molecule antagonists of the vitamin D receptor (VDR) signaling pathway (AID 743223; active = well fitted inhibition curve with a large enough effect in the signal ratio in the repeat runs, not every such curve was filed as active; the % refers to the signal ratio)
Vitamin D3 receptor (Homo sapiens), sequence (P11473 whole entry, looked up): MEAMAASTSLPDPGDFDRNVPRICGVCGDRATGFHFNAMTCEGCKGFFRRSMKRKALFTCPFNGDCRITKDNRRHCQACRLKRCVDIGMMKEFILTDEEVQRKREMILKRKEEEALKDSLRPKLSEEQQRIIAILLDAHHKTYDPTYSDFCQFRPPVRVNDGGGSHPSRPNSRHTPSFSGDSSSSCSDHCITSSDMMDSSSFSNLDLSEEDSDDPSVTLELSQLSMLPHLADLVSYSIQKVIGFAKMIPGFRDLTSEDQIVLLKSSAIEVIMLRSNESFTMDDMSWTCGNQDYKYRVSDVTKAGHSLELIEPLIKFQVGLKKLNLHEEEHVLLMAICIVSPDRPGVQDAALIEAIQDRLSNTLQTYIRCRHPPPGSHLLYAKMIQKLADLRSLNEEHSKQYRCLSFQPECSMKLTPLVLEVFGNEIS
Procedure, shortened: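 VDR-bla cells were plated, incubated 4 h at 37C, then given compound and 1alpha,25-dihydroxyvitamin D3 (3 nM final). After 16 h at 37C, LiveBLAzer B/G FRET substrate was added for 2 h at room temperature and fluorescence read.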

[8] = qHTS assay to identify small molecule agonists of the vitamin D receptor (VDR) signaling pathway - cell viability counter screen (AID 743224); note: series mostly up to about 63 µM; nearly all actives have a fitted effect of over 50% in size
Procedure, shortened: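 In parallel with the bla FRET readout, cytotoxicity toward VDR-bla cells after 16 h compound exposure was assessed by CellTiter-Glo, with luminescence recorded after a 30 min room-temperature incubation.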

[9] = qHTS assay to identify small molecule antagonists of the vitamin D receptor (VDR) signaling pathway - cell viability counter screen (AID 743225); note: nearly all actives have a fitted effect of over 50% in size
Procedure, shortened: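 VDR-bla HEK 293T cells, 4 h pre-incubation at 37C, then compound plus 1-alpha,25-dihydroxyvitamin D3 (3 nM final) for 16 h. After the beta-lactamase FRET read, CellTiter-Glo was added to the same wells; luminescence after 30 min at room temperature.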

[10] = qHTS assay to identify small molecule agonists of the NFkB signaling pathway - cell viability counter screen (AID 1159515; calls by dose curve; note: series mostly up to about 61 µM; nearly all actives have a fitted effect of over 55% in size)
Procedure, shortened: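 Plate 2,000 NFkB-bla ME-180 cells/well; incubate overnight. Add compounds, 5 hr at 37 C. Add FRET substrate, 1.5 hr RT. Add CellTiter-Glo, 30 min RT; read luminescence.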

[11] = qHTS assay to identify small molecule agonists of the endoplasmic reticulum stress response signaling pathway (AID 1159516; active = well fitted activation curve with a large enough effect in the signal ratio in the repeat runs, not every such curve was filed as active; the % refers to the signal ratio)
Procedure, shortened: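 Beta-lactamase expression from the ER stress response element in HeLa reporter cells is quantified with the LiveBLAzer B/G FRET substrate, read at 405 nm excitation after 2 hr at room temperature, following 5 hr compound treatment at 37 C.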

[12] = qHTS assay to identify small molecule agonists of the endoplasmic reticulum stress response signaling pathway - cell viability counter screen (AID 1159517; calls by dose curve)
Procedure, shortened: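 After overnight attachment, ESRE-bla HeLa cells were treated with Tox21 library compounds for 5 hr. CellTiter-Glo luminescence, read 30 min post-addition at room temperature, reported viability.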

[13] = qHTS assay to identify small molecule antagonists of the retinoid-related orphan receptor gamma (ROR-gamma) signaling pathway - cell viability counter screen (AID 1159520); note: nearly all actives have a fitted effect of over 50% in size
Procedure, shortened: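 Cytotoxicity was read from cellular ATP (CellTiter-Glo luminescence) after 16 hr at 37 C with 1 uM doxycycline induction. The inducer was added 2 hr after compound transfer to Tet-on ROR gamma CHO cells.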

[14] = molecular target: Nuclear receptor ROR-gamma (Homo sapiens) (UniProt P51449); experiment: qHTS assay to identify small molecule antagonists of the retinoid-related orphan receptor gamma (ROR-gamma) signaling pathway (AID 1159521)
Procedure, shortened: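 Tet-on RORγ CHO cells carrying a ROR response element–luciferase reporter were pretreated with compounds for 2 h, then induced with 1 uM (final) doxycycline hyclate for 16 h at 37 C. Antagonism was read as decreased ONE-Glo luminescence.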

[15] = qHTS assay to identify small molecule agonists of the AP-1 signaling pathway - cell viability counter screen (AID 1159525; calls by dose curve; note: nearly all actives have a fitted effect of over 55% in size)
Procedure, shortened: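 Intracellular ATP by Cell Titer Glo luminescence (30 min, RT) in the same ME-180 AP-1-bla wells after the 5 h compound exposure at 37 °C. Normalised to tetra n-octyl ammonium bromide and DMSO controls.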

[16] = qHTS assay to identify small molecule agonists of the AP-1 signaling pathway (AID 1159526; calls by dose curve)
[17] = molecular target: Retinoic acid receptor RXR-alpha (Homo sapiens) (UniProt P19793); experiment: qHTS assay to identify small molecule agonists of the RXR signaling pathway (AID 1159527; calls by dose curve; note: nearly all actives have a fitted effect of over 35% in size)
Retinoic acid receptor RXR-alpha (Homo sapiens), sequence (P19793 whole entry, looked up): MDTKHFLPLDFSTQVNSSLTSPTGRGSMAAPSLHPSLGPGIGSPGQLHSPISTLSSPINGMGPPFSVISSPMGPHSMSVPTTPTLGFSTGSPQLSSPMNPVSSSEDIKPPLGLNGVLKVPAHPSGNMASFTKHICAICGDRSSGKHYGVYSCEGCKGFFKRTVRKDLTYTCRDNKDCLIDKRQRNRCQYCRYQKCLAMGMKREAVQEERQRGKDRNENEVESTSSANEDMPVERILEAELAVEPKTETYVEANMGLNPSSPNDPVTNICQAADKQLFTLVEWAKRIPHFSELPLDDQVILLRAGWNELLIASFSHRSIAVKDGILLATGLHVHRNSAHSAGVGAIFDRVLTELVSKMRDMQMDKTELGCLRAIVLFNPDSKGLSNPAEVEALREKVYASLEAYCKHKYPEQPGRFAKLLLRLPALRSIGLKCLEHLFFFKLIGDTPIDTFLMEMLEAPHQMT
Procedure, shortened: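 GeneBLAzer RXR-alpha-UAS-bla HEK 293T cells in medium with 2% charcoal-stripped FBS, pre-incubated 5 hr at 37 C, then exposed to compounds 16 hr. Beta-lactamase reporter read by FRET substrate, 2 hr room temperature, 460/530 nm emission.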

[18] = molecular target: Vitamin D3 receptor (Homo sapiens) (UniProt P11473); experiment: qHTS assay to identify small molecule agonists of the vitamin D receptor (VDR) signaling pathway (AID 743222; calls by dose curve)
Procedure, shortened: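 Following 4 h attachment at 37C, VDR-bla cells (2,000 per well) received DMSO-dissolved compounds or controls. After 16 h incubation, LiveBLAzer B/G FRET substrate was added and fluorescence read 2 h later at room temperature.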

[19] = molecular target: Bile acid receptor (Homo sapiens) (UniProt Q96RI1); experiment: qHTS assay to identify small molecule antagonists of the farnesoid-X-receptor (FXR) signaling pathway (AID 743217; active = well fitted inhibition curve with a large enough effect in the signal ratio in the repeat runs, not every such curve was filed as active; the % refers to the signal ratio)
Bile acid receptor (Homo sapiens), sequence (Q96RI1 whole entry, looked up): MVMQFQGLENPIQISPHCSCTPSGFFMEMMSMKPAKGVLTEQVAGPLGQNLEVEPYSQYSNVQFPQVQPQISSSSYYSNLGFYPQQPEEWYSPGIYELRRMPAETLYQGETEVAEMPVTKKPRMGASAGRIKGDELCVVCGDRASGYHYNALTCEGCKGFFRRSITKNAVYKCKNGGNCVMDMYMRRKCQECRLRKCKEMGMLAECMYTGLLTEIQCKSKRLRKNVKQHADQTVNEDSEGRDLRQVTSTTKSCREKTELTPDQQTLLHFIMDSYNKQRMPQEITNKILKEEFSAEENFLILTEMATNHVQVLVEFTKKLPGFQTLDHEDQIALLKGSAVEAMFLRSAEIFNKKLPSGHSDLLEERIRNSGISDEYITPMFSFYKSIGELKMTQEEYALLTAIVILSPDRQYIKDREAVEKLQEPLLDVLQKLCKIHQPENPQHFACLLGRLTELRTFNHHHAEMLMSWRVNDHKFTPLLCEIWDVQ
Procedure, shortened: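 FRET fluorescence after 2 h room-temperature LiveBLAzer loading gives the readout. Prior step: FXR-bla HEK 293T cells, seeded and incubated 5 h, received test compounds plus 50 uM final CDCA for 16 h at 37 °C.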

[20] = molecular target: Bile acid receptor (Homo sapiens) (UniProt Q96RI1); experiment: qHTS assay to identify small molecule agonists of the farnesoid-X-receptor (FXR) signaling pathway (AID 743220; active = well fitted activation curve with a large enough effect in the signal ratio in the repeat runs, not every such curve was filed as active; the % refers to the signal ratio)
Procedure, shortened: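 FXR-UAS-bla HEK 293T cells carrying a UAS-driven beta-lactamase reporter were plated for 5 h at 37C/5% CO2, then exposed to DMSO-dissolved Tox21 10K compounds for 16 h at 37C. A LiveBLAzer B/G FRET substrate was loaded for 2 h at room temperature before fluorescence reading.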

Measured: Potency

COC(=O)C(c1ccccc1Cl)N1CCc2sccc2C1 (configuration not stated)
not listed: [18] | [19] | [20]
inactive: all other assays above

CC(CN1CC(=O)NC(=O)C1)N1CC(=O)NC(=O)C1 (configuration not stated)
not listed: [7] | [9] | [18] | [19] | [20]
inactive: all other assays above

CN(C)CCc1c[nH]c2ccc(CS(=O)(=O)N3CCCC3)cc12
not listed: [9] | [18] | [19] | [20]
inactive: all other assays above

CC(C)(C)NCC(O)COc1cccc2c1CCC(=O)N2 (configuration not stated)
not listed: [7] | [8] | [18] | [19] | [20]
inactive: all other assays above

CCCCS
not listed: [18] | [19] | [20]
inactive: all other assays above

N[C@H]1C(O)O[C@H](CO)[C@@H](O)[C@@H]1O (some centres not stated)
not listed: [1] | [5] | [19] | [20]
inactive: all other assays above

Cc1ccc(NC(N)=O)cc1
not listed: [3] | [18] | [19] | [20]
inactive: all other assays above

C=C(C)C(=O)OCCOC1CC2CC1C1C=CCC21 (configuration not stated)
not listed: [1] | [7] | [9]
inactive: all other assays above

CC(=O)O[C@@H]1CC2C3CCc4cc(OC(=O)c5ccccc5)ccc4C3CCC2(C)[C@H]1OC(C)=O (some centres not stated)
not listed: [2] | [4] | [18]
inactive: all other assays above

C[C@]12C=CC(=O)C=C1[C@@H](F)C[C@@H]1[C@@H]2[C@@H](O)C[C@@]2(C)[C@H]1CC[C@]2(O)C(=O)CO
not listed: [3] | [19] | [20]
inactive: all other assays above

COc1ccc2cc(CCC(C)=O)ccc2c1
not listed: [3] | [4] | [7] | [18] | [19]
inactive: all other assays above

CCOc1ccccc1OCCN[C@H](C)Cc1ccc(OC)c(S(N)(=O)=O)c1
not listed: [2] | [3] | [4] | [8] | [19] | [20]
inactive: all other assays above

C=CCn1cc[n+](C)c1
not listed: [2] | [4] | [19] | [20]
inactive: all other assays above

CCCCCCCCS(=O)(=O)O
not listed: [2] | [4] | [8] | [18]
inactive: all other assays above

C[Si](C)(C)O[Si](O)(O)O
not listed: [4] | [8] | [18]
inactive: all other assays above

CC/C=C\CCCCCCCCCCOC(C)=O
not listed: [1] | [9] | [18] | [19] | [20]
inactive: all other assays above

CC(=O)/C=C/C=C1/C2CCC(C2)C1(C)C (configuration not stated)
not listed: [2] | [4]
inactive: all other assays above

CCCCCCCCCCCC(C)=O
not listed: [4] | [7]
inactive: all other assays above
